Test results taken from PubChem BioAssay (Tox21).
Results filed as inconclusive are left out. The source made the active and inactive calls. Unless noted, calls follow the shape of the dose curve; as a rule, active = well fitted curve in the direction sought with a large enough effect in the repeat runs; inconclusive = weak or mixed curves; inactive = no such curve, though single readings can be large; an effect the other way counts as inactive or inconclusive.

Key:
[1] = biological target: Nuclear receptor subfamily 1 group I member 3 (Homo sapiens) (UniProt Q14994); test: qHTS assay to identify small molecule antagonists of the constitutive androstane receptor (CAR) signaling pathway (AID 1224838);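 also: HepG2 cells stably expressing hCAR with CYP2B6 luciferase reporter stimulated by CITCO; nearly all actives have a fitted effect of over 40% in size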; also: potency is read from the fitted curve at half-maximal effect
Sequence of Nuclear receptor subfamily 1 group I member 3 (Homo sapiens) (Q14994 whole entry, looked up): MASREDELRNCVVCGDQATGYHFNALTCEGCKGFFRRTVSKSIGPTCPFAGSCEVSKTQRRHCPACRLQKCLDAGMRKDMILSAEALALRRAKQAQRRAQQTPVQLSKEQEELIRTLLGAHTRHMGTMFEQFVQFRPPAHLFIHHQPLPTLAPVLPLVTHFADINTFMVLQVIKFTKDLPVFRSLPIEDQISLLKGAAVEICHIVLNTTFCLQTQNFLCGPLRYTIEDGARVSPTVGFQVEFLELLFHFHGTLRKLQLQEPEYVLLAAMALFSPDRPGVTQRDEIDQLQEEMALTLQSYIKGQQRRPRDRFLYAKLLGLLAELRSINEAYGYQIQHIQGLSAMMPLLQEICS
Summary of the method: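 Antagonist mode used CITCO at a final 50 nM to activate CAR in human hepatoma HepG2 cells carrying stable hCAR and a 2.2 kb CYP2B6 promoter-luciferase construct. Compounds were tested at 15 concentrations over 24 h, with luminescence as the end point.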

[2] = biological target: Nuclear receptor subfamily 1 group I member 3 (Homo sapiens) (UniProt Q14994); test: qHTS assay to identify small molecule agonists of the constitutive androstane receptor (CAR) signaling pathway (AID 1224839); also: nearly all actives have a fitted effect of over 15% in size; also: potency is read from the fitted curve at half-maximal effect
Summary of the method: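 Compounds tested at 15 concentrations on HepG2 cells stably harbouring hCAR and CYP2B6-2.2kb reporter constructs, co-treated with PK11195 (0.75 uM final), 24 h at 37 C; luminescent reporter signal quantified.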

[3] = qHTS assay to identify small molecule agonists of the hypoxia (HIF-1) signaling pathway - cell viability counter screen (AID 1224844; calls by dose curve; also: nearly all actives have a fitted effect of over 50% in size; also: potency is read from the fitted curve at half-maximal effect)
Summary of the method: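 Cytotoxicity was measured in parallel with the HRE-driven beta-lactamase readout: after 17 hrs of compound exposure at 37C, HRE-bla ME-180 cells received CellTiter-Glo and luminescence was recorded 30 min later.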

[4] = qHTS assay to identify small molecule agonists of H2AX (AID 1224845; active = well fitted activation curve with a large enough effect in the signal ratio in the repeat runs, not every such curve was filed as active; the % refers to the signal ratio)
Summary of the method: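 Wild-type CHO-K1 cells, plated overnight, exposed 3hr at 37C to 15 concentrations (0.76% DMSO final). Lysed, then HTRF anti-pH2AX (S139) cryptate and anti-H2AX-d2 antibodies, 24 hr room temperature; 665/620 nm emission read.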

[5] = qHTS assay to identify small molecule agonists of the hypoxia (HIF-1) signaling pathway (AID 1224846; active = well fitted activation curve with a large enough effect in the signal ratio in the repeat runs, not every such curve was filed as active; the % refers to the signal ratio)
Summary of the method: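 Compounds from the Tox21 10K library, dissolved in DMSO, are tested for induction of a hypoxia response element–controlled beta-lactamase reporter in ME-180 cells. Exposure lasts 17 hrs at 37C after a 5 hr settling period, followed by CCF4-AM FRET substrate.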

[6] = qHTS assay to identify small molecule agonists of H2AX - cell viability counter screen (AID 1224847; calls by dose curve; also: nearly all actives have a fitted effect of over 30% in size; also: potency is read from the fitted curve at half-maximal effect; as to activity change, negative = cytotoxicity: top concentration of the series differs between compounds)
Summary of the method: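 Compounds tested at 15 concentrations were incubated 3 hr at 37C with wild-type CHO-K1 cells; cellular ATP-based luminescence (CellTiter-Glo) indicated viability.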

[7] = qHTS RealTime-Glo MT Cell Viability Assay in HepG2 cells - 24 hour (AID 1224867); also: nearly all actives have a fitted effect of over 50% in size; also: potency is read from the fitted curve at half-maximal effect
Summary of the method: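 Compound treatment began 5 h after plating HepG2 cells (600/well) with NanoLuc luciferase and prosubstrate. Plates stayed at 37 C for 40 h; luminescence was captured at six time points, 0 h through 40 h.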

[8] = qHTS RealTime-Glo MT Cell Viability Assay in HEK293 cells - 32 hour (AID 1224868); also: nearly all actives have a fitted effect of over 50% in size; also: potency is read from the fitted curve at half-maximal effect; as to activity change, negative = cytotoxic: top concentration of the series differs between compounds
Summary of the method: (§1)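 Quantitative high-throughput screen of the Tox21 10K library in HEK293: cells and RealTime-Glo reagents plated together, compound added at 5 h, luminescence monitored through 40 h at 37 C.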

[9] = A CellTox Green Cytotoxicity Assay to monitor cytotoxicity in HEK293 cells - 0 hour (AID 1224869); also: nearly all actives have a fitted effect of over 50% in size; also: potency is read from the fitted curve at half-maximal effect
Summary of the method: (§2)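 Cells (HEK293, 600/well) and dye reagent are dispensed together. After 5 h at 37 C, 23 nL compound is pinned in. Plates stay at 37 C for 40 h with fluorescence read at 0h, 8h, 16h, 24h, 32h and 40h.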

[10] = qHTS RealTime-Glo MT Cell Viability Assay in HepG2 cells - 40 hour (AID 1224870); also: nearly all actives have a fitted effect of over 50% in size; also: potency is read from the fitted curve at half-maximal effect
Summary of the method: (§3)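 HepG2 cells (600/well) mixed with RealTime-Glo MT reagent, settled 5 h at 37 C/5% CO2 before compound addition. Nonlytic NanoLuc luminescence from viable-cell prosubstrate reduction read repeatedly during 40 h treatment at 37 C.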

[11] = A CellTox Green Cytotoxicity Assay to monitor cytotoxicity in HEK293 cells - 40 hour (AID 1224871); also: nearly all actives have a fitted effect of over 45% in size; also: potency is read from the fitted curve at half-maximal effect
Summary of the method: as §2

[12] = qHTS RealTime-Glo MT Cell Viability Assay in HEK293 cells - 16 hour (AID 1224872); also: nearly all actives have a fitted effect of over 50% in size; also: potency is read from the fitted curve at half-maximal effect; as to activity change, negative = cytotoxicity: top concentration of the series differs between compounds
Summary of the method: as §1

[13] = qHTS RealTime-Glo MT Cell Viability Assay in HepG2 cells - 8 hour (AID 1224873); also: nearly all actives have a fitted effect of over 55% in size
Summary of the method: as §3

[14] = qHTS RealTime-Glo MT Cell Viability Assay in HEK293 cells - 40 hour (AID 1224874); settings: RealTime-Glo luminescence; max response: stronger effect = lower value; also: nearly all actives have a fitted effect of over 50% in size; also: potency is read from the fitted curve at half-maximal effect
Summary of the method: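 Real-time viability in HEK293: signal arises when living cells convert a prosubstrate for NanoLuc in the medium, so luminescence tracks viable cell number. Compound (23 nL, DMSO) added 5 h post-seeding; kinetic reads at 0–40 h, 37 C.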

[15] = qHTS assay to identify small molecule antagonists of the estrogen related receptor signaling pathway with the pleiotropic PPARgamma coactivator (PGC) from Tox21 10K library (AID 1224841; call rule not given here; also: potency is read from the fitted curve at half-maximal effect)
Summary of the method: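 Steps: plate 2,000 PGC/ERR cells per well; incubate 6 h at 37 C with 5% CO2; transfer compounds from DMSO stocks by pin tool; incubate 18 h at 37 C; add One-Glo; measure luminescence 30 min later.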

[16] = qHTS assay to identify small molecule agonists of the estrogen related receptor signaling pathway with the pleiotropic PPARgamma coactivator (PGC) from Tox21 10K library (AID 1224842); also: nearly all actives have a fitted effect of over 15% in size; also: potency is read from the fitted curve at half-maximal effect
Summary of the method: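 PGC/ERR reporter cell line, 2,000 cells per well, incubated 6 h at 37 C before 23 nL compound in DMSO was added. After 18 h at 37 C, One-Glo luminescence read following 30 min at room temperature.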

[17] = biological target: Thyrotropin receptor (Homo sapiens) (UniProt P16473); test: qHTS assay to identify small molecule agonists of the thyroid stimulating hormone receptor (TSHR) signaling pathway (AID 1224843; calls by dose curve; also: nearly all actives have a fitted effect of over 45% in size)
Sequence of Thyrotropin receptor (Homo sapiens) (P16473 whole entry, looked up): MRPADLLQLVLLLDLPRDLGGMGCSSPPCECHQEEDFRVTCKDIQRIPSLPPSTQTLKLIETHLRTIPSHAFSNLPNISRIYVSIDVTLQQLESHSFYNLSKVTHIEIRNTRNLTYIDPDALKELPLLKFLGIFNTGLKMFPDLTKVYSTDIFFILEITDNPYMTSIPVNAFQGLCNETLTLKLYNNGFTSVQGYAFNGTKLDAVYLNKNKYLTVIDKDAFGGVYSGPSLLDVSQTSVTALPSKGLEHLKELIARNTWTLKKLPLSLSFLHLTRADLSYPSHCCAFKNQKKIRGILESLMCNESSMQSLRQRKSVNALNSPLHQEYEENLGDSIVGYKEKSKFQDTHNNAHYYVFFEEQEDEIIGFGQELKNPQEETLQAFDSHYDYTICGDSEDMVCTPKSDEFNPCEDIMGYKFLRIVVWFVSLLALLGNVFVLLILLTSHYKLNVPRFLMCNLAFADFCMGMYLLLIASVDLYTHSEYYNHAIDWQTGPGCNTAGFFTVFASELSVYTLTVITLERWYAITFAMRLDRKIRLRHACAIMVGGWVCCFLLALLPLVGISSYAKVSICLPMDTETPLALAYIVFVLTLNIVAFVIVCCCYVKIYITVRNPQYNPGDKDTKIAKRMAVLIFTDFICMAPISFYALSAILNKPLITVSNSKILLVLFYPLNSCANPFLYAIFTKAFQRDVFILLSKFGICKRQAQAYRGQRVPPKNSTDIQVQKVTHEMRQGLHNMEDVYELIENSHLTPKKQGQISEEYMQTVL
Summary of the method: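 HEK293/TSHR, 800 cells/well; cpd 30 min RT; add cAMP-d2 + anti-cAMP-cryptate, 1 h RT; fluorescence read on plate reader. 15-pt titration, n=3.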

[18] = qHTS assay to identify small molecule antagonists of the estrogen related receptor (ERR) signaling pathway from Tox21 library (AID 1224848); also: nearly all actives have a fitted effect of over 50% in size; also: potency is read from the fitted curve at half-maximal effect
Summary of the method: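 Compounds dissolved in DMSO are pin-transferred onto ERR reporter cells (2,000 per well) that have settled for 6 h at 37 C. Plates then incubate 18 h at 37 C before ONE-Glo luciferase reagent and a luminescence read 30 min later.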

[19] = qHTS assay to identify small molecule agonists of the estrogen related receptor (ERR) signaling pathway from Tox21 library (AID 1224849; calls by dose curve; also: nearly all actives have a fitted effect of over 15% in size); settings: ERR reporter cell line, ONE-Glo luciferase, 18 h; at 92.4 µM (top of the series) unless noted
Summary of the method: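 Cells carrying the ERR reporter were plated and allowed to settle for 6 h, exposed to library compounds for 18 h at 37 C, then lysed with ONE-Glo and luminescence measured.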
% is scaled to controls: 0 for no effect and ±100 for the full control effect.

O=C1OC(=O)c2cc(-c3ccc4c(c3)C(=O)OC4=O)ccc21
inactive: Potency [1] | Potency [2] | Potency [3] | Potency [4] | Potency [5] | Potency [6] | Potency [7] | Potency [8] | Potency [9] | Potency [10] | Potency [11] | Potency [12] | Potency [13] | max response [14] 0.595%

S=C1NC=NC2N=CNC12 (centres undefined)
active: Potency [1] 6.11 µM | Potency [15] 0.486 µM | Potency [6] 3.19 µM | Potency [18] 19.3 µM | Potency [8] 21.9 µM | Potency [14] 17.4 µM
inactive: Potency [2] | Potency [16] | Potency [17] | Potency [3] | Potency [5] | activity change, positive = activation [19] -55.5% | Potency [7] | Potency [9] | Potency [10] | Potency [13]

O=C1c2ccccc2C(=O)c2c(Cl)cccc21
inactive: Potency [1] | Potency [15] | Potency [17] | Potency [18] | activity change, positive = activation [19] 1.21% [at 42.5 µM] | Potency [7] | Potency [9] | Potency [10] | Potency [11] | Potency [13]
active: Potency [2] 28.9 µM

COc1cc(C(C)C)ccc1C
inactive: activity, negative = inhibition [1] -11.9% [at 19 µM] | activation [2] -0.0502% [at 19 µM] | activation [17] 6.84% [at 19 µM] | activity change, negative = cytotoxicity [3] 21.3% [at 15.8 µM] | activation (H2AX phosphorylation) [4] 0.221% [at 31.6 µM] | activation [5] -0.0499% [at 15.8 µM] | activity change, negative = cytotoxicity [6] 1.56% [at 31.6 µM] | activity change, negative = cytotoxicity [7] 0.531% [at 15.8 µM] | activity change, negative = cytotoxic [8] 4.56% [at 15.8 µM] | cytotoxicity [9] -0.495% [at 15.8 µM] | activity change, negative = cytotoxic [10] 19.4% [at 15.8 µM] | cytotoxicity increase [11] -5.42% [at 15.8 µM] | activity change, negative = cytotoxicity [12] -1.07% [at 15.8 µM] | viability change, negative = cytotoxic [13] -7.86% [at 15.8 µM] | max response [14] -0.423%

CN1CC[C@H](c2c(O)cc(O)c3c(=O)cc(-c4ccccc4Cl)oc23)[C@H](O)C1
active: Potency [1] 0.596 µM | Potency [16] 0.531 µM | Potency [8] 0.19 µM | Potency [14] 0.19 µM
inactive: Potency [2] | Potency [15] | Potency [3] | Potency [4] | Potency [18] | activity change, positive = activation [19] 28.6% [at 42.5 µM] | Potency [7] | Potency [9] | Potency [10]

Clc1nc(C(Cl)(Cl)Cl)c(Cl)c(Cl)c1Cl
inactive: Potency [2] | Potency [16] | Potency [6] | activity change, positive = activation [19] -54% | Potency [8] | Potency [9] | Potency [13]
active: Potency [1] 54.5 µM | Potency [3] 4.9 µM | Potency [10] 54.9 µM | Potency [14] 0.011 µM

COc1cc(/C=C/C(=O)CC(=O)/C=C/c2ccc(O)c(OC)c2)ccc1O
active: Potency [1] 54.8 µM | Potency [15] 19.4 µM | Potency [3] 39.2 µM | Potency [18] 13.8 µM | Potency [8] 24.7 µM | Potency [9] 22 µM | Potency [12] 24.7 µM | Potency [14] 22 µM
inactive: Potency [2] | Potency [16] | activity change, positive = activation [19] -73.6%

COc1cccc(-c2ccc(/C=C\CN3CCCCCC3)cc2Cl)c1
inactive: Potency [1] | Potency [2] | Potency [15] | Potency [16] | activity change, positive = activation [19] -20.2% | Potency [9]
active: Potency [6] 89.3 µM | Potency [7] 43.4 µM | Potency [8] 43.4 µM | Potency [10] 43.4 µM | Potency [11] 43.4 µM | Potency [12] 43.4 µM | Potency [14] 43.4 µM
